Each structure is given as a SMILES string. Screen size: about 290,000 compounds; about 3,300 (1.1%) were called active. Cut-off read from the data, not from the text of the source: active = binding response below about 67% or above about 130%; inconclusive = no clear call, values can overlap the other calls; inactive = in between. The full list was thinned out, with actives kept by preference.

This assay has as its target Mitogen-activated protein kinase kinase kinase 2 (Homo sapiens) (UniProt Q9Y2U5). As to the kind of experiment: modulators of MEK5 binding to wildtype MEKK2, primary screen, biochemical, multiplex bead flow cytometry, Alexa488-MEK5 (AID 1531). The following applies: Alexa488-MEK5 binding to MEKK2 WT, at 10 µM, actives lie on both sides. (In general: In flow cytometry, cells or beads pass a laser one at a time.)
On to `CCOP(=S)(OCC)C(O)CCCCCn1c(=O)c(F)cn(C2CCCO2)c1=O` (stereo not given), for which the binding response (% of control) is 106% (inactive).
As to `COC(=O)N1C(c2ccccc2)C1c1ccccc1` (stereo not given), the binding response (% of control) was 101% (inactive).
For `CNCC(O)c1cc(F)c(OCc2ccccc2)c(OCc2ccccc2)c1F` (stereo not given) the value was 141% (active).
For the compound `CN(C)S(=O)(=O)c1cc(C(=O)N2CCC(C(=O)O)(c3ccccc3)CC2)ccc1Cl`, the binding response (% of control) is 106% (inactive).
To `c1ccc(CC2CCCCN2)cc1` (stereo not given) belongs 107% (inactive); to `N#Cc1ccc(Cn2cc(C(=O)c3ccco3)c3ccccc32)cc1`, 98% (inactive); to `c1ccc(CCNC2CCCCCC2)cc1`, 101% (inactive).
Turning to `O=C1NC(=O)N(Cc2ccco2)C(=O)/C1=C\c1cccn1CCOc1ccccc1`, the binding response (% of control) is 110% (inactive).
For the compound `O=C(O)COc1ccccc1/C=C1\C(=O)NC(=O)N(CCC2=CCCCC2)C1=O`, the binding response (% of control) was -4% (active).
For `COc1ccc(-n2c(O)c(C(C)=Nc3ccc4c(c3)CCC4)c(=O)[nH]c2=O)cc1` the value was 99% (inactive); for `COC(=O)C1=C(c2cc3ccccc3s2)C[C@@H]2CC[C@H]1N2C(=O)NCc1cccc2ccccc12`, 93% (inactive).
For `COC(=O)C1=C(c2cc3ccccc3o2)C[C@@H]2CC[C@H]1N2C(=O)NC1CCCCC1` the value was 101% (inactive); for `Cc1ccc2c(c1)=C/C(=C\c1c(O)[nH]c(=O)[nH]c1=O)C(=O)N=2`, 99% (inactive).
Consider `CCCCCCCCCCCCn1ccc(=N)cc1`, for which the binding response (% of control) is 173% (active).
`O=C1NC(=O)N(CCc2ccc(F)cc2)C(=O)/C1=C/C=C/c1ccccc1`: the binding response (% of control) is 97% (inactive).

Values taken from PubChem BioAssay AID1531 (NMMLSC, 2009).
